# Legend:
# [1] = target: T1, 3-phosphoinositide-dependent protein kinase 1 (Homo sapiens) (UniProt O15530); details: at 0.1 µM;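 note: values are mean inhibition of PDK1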
# T1 sequence (whole entry): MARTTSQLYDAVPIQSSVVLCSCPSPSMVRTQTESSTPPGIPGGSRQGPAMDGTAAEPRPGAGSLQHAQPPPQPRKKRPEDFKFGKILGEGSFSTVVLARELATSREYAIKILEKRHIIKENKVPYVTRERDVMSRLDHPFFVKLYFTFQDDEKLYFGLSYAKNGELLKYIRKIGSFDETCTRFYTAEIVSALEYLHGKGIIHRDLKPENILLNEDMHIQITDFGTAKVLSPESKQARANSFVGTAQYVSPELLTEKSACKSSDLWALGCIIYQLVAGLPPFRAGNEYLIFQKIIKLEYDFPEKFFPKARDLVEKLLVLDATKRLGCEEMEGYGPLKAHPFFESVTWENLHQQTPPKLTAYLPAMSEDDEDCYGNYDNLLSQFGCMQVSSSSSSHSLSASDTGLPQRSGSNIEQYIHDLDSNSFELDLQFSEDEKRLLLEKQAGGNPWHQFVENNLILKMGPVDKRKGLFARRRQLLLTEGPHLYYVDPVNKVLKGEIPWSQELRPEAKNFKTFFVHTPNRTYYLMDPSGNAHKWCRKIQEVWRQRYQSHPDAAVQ
# [2] = target: cAMP-dependent protein kinase catalytic subunit alpha (Homo sapiens) (UniProt P17612); details: at 0.1 µM
# [3] = target: cAMP-dependent protein kinase catalytic subunit alpha (Homo sapiens) (UniProt P17612); details: at 1 µM
# [4] = target: Protein kinase C alpha type (Homo sapiens) (UniProt P17252); details: at 0.1 µM
# [5] = target: Protein kinase C alpha type (Homo sapiens) (UniProt P17252); details: at 1 µM
# [6] = target: Protein kinase C beta type (Homo sapiens) (UniProt P05771); details: at 0.1 µM
# Sequence of Protein kinase C beta type (Homo sapiens) (P05771 2-671 limits assumed): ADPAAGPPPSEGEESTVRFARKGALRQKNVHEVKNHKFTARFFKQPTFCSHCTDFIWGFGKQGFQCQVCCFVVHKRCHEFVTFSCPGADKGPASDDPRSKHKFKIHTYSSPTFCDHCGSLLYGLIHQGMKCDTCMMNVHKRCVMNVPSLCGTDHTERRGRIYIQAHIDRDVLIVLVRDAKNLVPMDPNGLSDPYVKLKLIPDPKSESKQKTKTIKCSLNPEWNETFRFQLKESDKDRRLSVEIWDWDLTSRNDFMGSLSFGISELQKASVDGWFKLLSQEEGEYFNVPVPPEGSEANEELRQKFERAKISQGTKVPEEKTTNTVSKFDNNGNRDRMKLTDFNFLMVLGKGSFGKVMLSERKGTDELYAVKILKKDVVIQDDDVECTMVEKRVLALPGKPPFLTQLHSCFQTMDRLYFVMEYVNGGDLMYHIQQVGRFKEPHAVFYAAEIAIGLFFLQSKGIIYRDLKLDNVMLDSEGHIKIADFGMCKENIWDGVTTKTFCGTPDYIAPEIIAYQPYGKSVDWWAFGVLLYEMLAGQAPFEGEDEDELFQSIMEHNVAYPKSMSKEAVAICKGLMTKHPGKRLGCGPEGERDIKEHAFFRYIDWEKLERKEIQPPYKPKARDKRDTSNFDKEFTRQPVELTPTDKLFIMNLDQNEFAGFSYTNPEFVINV
# [7] = target: Protein kinase C beta type (Homo sapiens) (UniProt P05771); details: at 1 µM
# [8] = target: Protein kinase C eta type (Homo sapiens) (UniProt P24723); details: at 0.1 µM
# Sequence of Protein kinase C eta type (Homo sapiens) (P24723 whole entry): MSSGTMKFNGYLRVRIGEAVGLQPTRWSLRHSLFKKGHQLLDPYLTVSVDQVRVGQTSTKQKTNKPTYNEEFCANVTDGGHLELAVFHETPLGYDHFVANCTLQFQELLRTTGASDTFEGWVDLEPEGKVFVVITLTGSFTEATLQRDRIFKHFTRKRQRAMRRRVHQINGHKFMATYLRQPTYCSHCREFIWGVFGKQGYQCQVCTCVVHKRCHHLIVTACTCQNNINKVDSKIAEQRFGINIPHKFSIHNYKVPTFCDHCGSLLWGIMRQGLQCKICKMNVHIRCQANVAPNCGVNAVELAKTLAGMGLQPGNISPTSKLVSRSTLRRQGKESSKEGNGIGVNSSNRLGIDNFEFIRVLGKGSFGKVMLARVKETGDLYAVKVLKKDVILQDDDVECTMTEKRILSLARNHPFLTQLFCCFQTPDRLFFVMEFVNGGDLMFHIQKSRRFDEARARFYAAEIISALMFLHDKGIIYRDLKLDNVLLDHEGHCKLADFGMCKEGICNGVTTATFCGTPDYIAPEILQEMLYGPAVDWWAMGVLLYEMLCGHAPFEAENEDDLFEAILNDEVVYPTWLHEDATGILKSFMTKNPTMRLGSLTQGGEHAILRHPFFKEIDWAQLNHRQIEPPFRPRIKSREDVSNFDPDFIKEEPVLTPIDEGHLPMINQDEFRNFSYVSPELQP
# [9] = target: Protein kinase C eta type (Homo sapiens) (UniProt P24723); details: at 1 µM
# [10] = target: Protein kinase C gamma type (Homo sapiens) (UniProt P05129); details: at 0.1 µM;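 note: values are mean percent inhibition of PKC gamma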
SMILES,inhibition [1] [%],inhibition [2] [%],inhibition [3] [%],inhibition [4] [%],inhibition [5] [%],inhibition [6] [%],inhibition [7] [%],inhibition [8] [%],inhibition [9] [%],inhibition [10] [%]
O=C(NCC1CC1)c1ccc(-c2cccc(C(=O)NC3CC3)c2)cc1,0.6,0.93,0.36,1.02,0.96,-0.06,-2,3.93,-1.4,4.6
Clc1ccc(CNc2nccc(-c3cnn4ncccc34)n2)cc1,2.08,0.38,1.31,0.92,4.19,0.26,1.03,2.3,7.54,0.4
O=C(Nc1n[nH]c2cc(-c3ccccc3)ccc12)C1CC1,1.51,1.89,2.35,0.99,1.87,-0.78,4.47,2.72,2.77,1.69
NCc1ccc(-n2c(-c3nonc3N)nc3cnccc32)cc1,2.61,10.4,56.1,4.7,41,29.1,64.5,47.1,88.4,4.15
Fc1ccc(-c2ncn(C3CCNCC3)c2-c2ccnc(Oc3ccc(F)c(F)c3)n2)cc1,0.57,-0.98,9.25,-3.02,-0.82,-0.22,3.21,3.45,5.62,1.57
COc1cc2ncn(-c3cc(OCc4ccccc4C(F)(F)F)c(C(C)=O)s3)c2cc1OC,0.15,1.04,1.7,-0.12,0.82,1.02,0.44,3.8,3.47,-0.98
Cc1nnc(-c2ccc(C)c(-c3ccc(C(=O)NCc4ccc(Cl)cc4)cc3)c2)o1,1.14,-1.01,0.62,-3.05,-1.62,0.85,0.84,6.52,7.5,2.61
COc1cc(Nc2ncc3c(C)nc(-c4cccc(Oc5ccccc5)c4)n3n2)cc(OC)c1OC,3.74,0.88,-0.04,0.01,0.77,-0.46,-0.16,4.9,-1.37,0.97
Fc1ccc(-c2ncn(CCCN3CCOCC3)c2-c2ccncc2)cc1,-0.98,0.23,1.67,1.44,1.07,-0.46,-0.8,-2.71,-1.13,-1.84
COc1cc(Nc2ncc(-c3ccccc3)o2)cc(OC)c1OC,-0.87,-0.33,-0.26,-0.31,1.1,-1.34,2.43,-0.81,-4.38,-1
NC(=O)c1ccc(Oc2nccc(-c3c(-c4ccc(F)cc4)ncn3C3CCNCC3)n2)cc1,1.43,8.89,43,1.16,2.25,1.04,5.96,5.08,5.97,2.56
COc1cc2ncn(-c3cc(OCc4cccs4)c(C(N)=O)s3)c2cc1OC,3.07,-0.85,-2.23,-2.88,-2.59,5.39,8.77,4.49,4.09,4.75
Cc1ccc(C(=O)NC(C)C)cc1-c1ccc(C(=O)NCC2CC2)cc1,-3.15,-2.08,-1.32,-0.49,0.46,-0.62,-0.82,-2.29,-3.07,-0.67
CN(C)c1ccc2c(c1)/C(=C/Nc1ccc(S(N)(=O)=O)cc1)C(=O)N2,11.6,1.77,1.6,0.48,1.56,0.94,0.89,2.02,2.17,0.64
CCc1nccc2c1nc(-c1nonc1N)n2CC,0.73,1.21,4.19,1.25,2.71,2.42,20,4.76,21.1,-1.83
NC(=O)c1cc(-c2ccc(F)cc2)cc(-c2ccncc2)c1N,1.54,1.46,3.06,0.16,1.21,-1.29,3.15,3.71,8.19,0.15
CN(c1ccc(NC(=O)Nc2c(Cl)cccc2Cl)cc1)c1ccnc(Nc2cccc(CS(C)(=O)=O)c2)n1,9.04,2.36,3.01,1.14,2.02,0.67,1.35,1.33,3.8,3.61

# — ChEMBL document CHEMBL1961873, “Compounds: GSK PKIS; Assays: Nanosyn kinase panel” (2012)
